This note sets out measurements from PubChem BioAssay (NCI).

Compounds without any hit were thinned out: in the full panel of roughly 83,000, 20% have a hit.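 Single-concentration screen, 48 h exposure, 96-well plates. Endpoint: percent growth. Below 10 = active.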 A number with no mark means an inactive call. Calls of active or inactive are those of the source.

Among the test systems are MOLT-4 leukemia; SR leukemia; OVCAR-8 ovarian; OVCAR-4 ovarian; SK-OV-3 ovarian; IGROV1 ovarian; OVCAR-3 ovarian; HS 578T breast; NCI/ADR-RES ovarian; T-47D breast; BT-549 breast; MDA-MB-435 melanoma; SW-620 colon; MCF7 breast; HCT-116 colon; HCC-2998 colon; KM12 colon; RPMI-8226 leukemia; OVCAR-5 ovarian.
Test in all cases: NCI-60 one-dose screen, 48 h (100 = growth as untreated, 0 = no growth, -100 = all killed)
Conditions in all cases: 10 µM unless noted

As to `O=C1NC(=O)C(=Cc2ccc(OCCCCC3CCCCC3)c(Cl)c2)C(=O)N1`, the growth in the experiment on MOLT-4 leukemia is 96.5%; with SR leukemia, 106%; in the experiment with OVCAR-8 ovarian, 101%; in the experiment on OVCAR-4 ovarian, 105%; with SK-OV-3 ovarian, 99.9%; in the experiment with IGROV1 ovarian it was 104%. Besides, the growth with OVCAR-3 ovarian was 106%; in the experiment with HS 578T breast it was 105%; with NCI/ADR-RES ovarian it was 107%; with T-47D breast, 91.6%; in the experiment with BT-549 breast it was 95.1%; in the experiment with MDA-MB-435 melanoma, 102%. Besides, the growth was 98% in the experiment on SW-620 colon; 88.8% with MCF7 breast; 91.3% with HCT-116 colon; 102% with HCC-2998 colon; 104% in the experiment with KM12 colon.

For `CCN(CC)c1ccc2c(c1)OC(N)=C(C#N)C2c1cc(OC)c2c(c1)OCO2` (stereo not drawn), the growth in the experiment with MOLT-4 leukemia is 23.7%; with RPMI-8226 leukemia, 26.6%; in the experiment on OVCAR-8 ovarian, 17.6%; with OVCAR-5 ovarian it was 51.6%; in the experiment on OVCAR-4 ovarian, 43.5%; in the experiment on SK-OV-3 ovarian, 9.72% (active). The growth with IGROV1 ovarian was 24%; in the experiment on OVCAR-3 ovarian, -30.7% (active); in the experiment on HS 578T breast it was 9.12% (active); with NCI/ADR-RES ovarian, -5.05% (active); in the experiment on T-47D breast, 57.1%; in the experiment with BT-549 breast it was 16.6%. Moreover, the growth in the experiment with MDA-MB-435 melanoma was -13% (active); in the experiment with SW-620 colon, 20.6%; in the experiment on MCF7 breast, 14.4%; in the experiment on HCT-116 colon, -8.55% (active); with HCC-2998 colon it was -3.32% (active); with KM12 colon it was 2.07% (active).

Consider `CCCCOc1ccc(C(N)Cc2ccccc2)cc1` (stereo not drawn), for which the growth was 85.5% with MOLT-4 leukemia; 80.5% in the experiment with RPMI-8226 leukemia; 97.6% with OVCAR-8 ovarian; 95.9% with OVCAR-5 ovarian; 107% in the experiment on OVCAR-4 ovarian; 114% in the experiment on SK-OV-3 ovarian. Moreover, the growth in the experiment with IGROV1 ovarian was 88.2%; with OVCAR-3 ovarian, 102%; in the experiment with HS 578T breast it was 91%; in the experiment on NCI/ADR-RES ovarian, 105%; with T-47D breast, 92.5%; with BT-549 breast, 101%. The growth in the experiment on MDA-MB-435 melanoma was 43.2%; in the experiment on SW-620 colon it was 87.5%; with MCF7 breast, 81.7%; in the experiment on HCT-116 colon it was 86.4%; in the experiment on HCC-2998 colon, 29.9%; in the experiment on KM12 colon, 98.5%.

Regarding `COc1cc([C@@H]2c3cc4c(cc3[C@H](OC(C)=O)[C@H]3COC(=O)[C@@H]23)OCO4)cc(OC)c1OC`, the growth in the experiment with MOLT-4 leukemia is 16.4%; in the experiment on RPMI-8226 leukemia it was 23.6%; in the experiment on OVCAR-8 ovarian, 6.28% (active); in the experiment with OVCAR-5 ovarian, 26.4%; with OVCAR-4 ovarian it was 29.9%; in the experiment on SK-OV-3 ovarian, -10.2% (active). Besides, the growth in the experiment with IGROV1 ovarian was 16.8%; in the experiment with OVCAR-3 ovarian, 13.2%; with HS 578T breast it was 7.08% (active); in the experiment with NCI/ADR-RES ovarian, -43% (active); in the experiment with T-47D breast it was 99.2%; with BT-549 breast it was 8.82% (active). Further, the growth is -24.4% (active) with MDA-MB-435 melanoma; 26.8% in the experiment on SW-620 colon; 13.5% with MCF7 breast; -14.2% (active) in the experiment on HCT-116 colon; -21% (active) with HCC-2998 colon; -37.1% (active) in the experiment on KM12 colon.

Turning to `COc1ccc2c(c1)c(C1(O)CC(CSC#N)OC1=O)cn2C(=O)c1ccc(Cl)cc1` (stereo not drawn), the growth in the experiment on MOLT-4 leukemia was 93.2%; in the experiment on RPMI-8226 leukemia it was 91.9%; in the experiment on OVCAR-8 ovarian, 98.8%; with OVCAR-5 ovarian it was 99.4%; in the experiment on OVCAR-4 ovarian, 101%; with SK-OV-3 ovarian it was 109%. Further, the growth was 77.2% with IGROV1 ovarian; 108% with OVCAR-3 ovarian; 101% in the experiment with HS 578T breast; 92.5% in the experiment with NCI/ADR-RES ovarian; 100% in the experiment with T-47D breast; 97.6% with BT-549 breast. The growth with MDA-MB-435 melanoma is 98.9%; with SW-620 colon, 105%; with MCF7 breast, 91.6%; in the experiment with HCT-116 colon, 97%; in the experiment on HCC-2998 colon, 95.1%.

As for `COc1ccc(/C=C\c2cc(OC)c(OC)c(OC)c2)cc1OCC(=O)Nc1nc2ccc(F)cc2s1`, the growth in the experiment on MOLT-4 leukemia was 12.5%; with RPMI-8226 leukemia it was 48.3%; with OVCAR-8 ovarian, 29.2%; in the experiment on OVCAR-5 ovarian, 92.4%; in the experiment with OVCAR-4 ovarian, 51.1%; in the experiment on SK-OV-3 ovarian, 61.2%. For the same compound, the growth is 17% in the experiment on IGROV1 ovarian; 48.2% with OVCAR-3 ovarian; 33.8% with HS 578T breast; 20.2% in the experiment with NCI/ADR-RES ovarian; 38.3% with T-47D breast; 53.7% in the experiment with BT-549 breast. In addition, the growth with MDA-MB-435 melanoma is 15.5%; in the experiment on SW-620 colon it was 42.4%; with MCF7 breast, 17.1%; with HCT-116 colon, 17.5%; in the experiment on HCC-2998 colon, 72%.

On to `COc1cc2c(=O)n(C3CCCCCCC3)c3c4cc[nH]c4ncc3c2cc1OC`, for which the growth in the experiment with MOLT-4 leukemia is 40.6%; in the experiment on RPMI-8226 leukemia, 50.1%; in the experiment on OVCAR-8 ovarian, 43.7%; in the experiment on OVCAR-5 ovarian, 79.3%; with OVCAR-4 ovarian it was -9.58% (active); with SK-OV-3 ovarian, 36.5%. Besides, the growth with IGROV1 ovarian was 48.4%; with OVCAR-3 ovarian, 36.8%; in the experiment on HS 578T breast, 2.28% (active); in the experiment with NCI/ADR-RES ovarian, 40.5%; in the experiment with T-47D breast, 39.5%; in the experiment with BT-549 breast, 44.6%. The growth in the experiment on MDA-MB-435 melanoma is 57.9%; with SW-620 colon, 56.8%; with MCF7 breast, 39.1%; in the experiment on HCT-116 colon, 31.5%; in the experiment on HCC-2998 colon it was 96.2%; with KM12 colon, 19.1%.

With `CCCCCCC(=O)NC1=C(N2CC2)C(=O)C(NC(=O)CCCCCC)=C(N2CC2)C1=O`, the growth with MOLT-4 leukemia was 49%; in the experiment on RPMI-8226 leukemia, 56.1%; in the experiment on OVCAR-8 ovarian, 32%; in the experiment with OVCAR-5 ovarian it was 93%; in the experiment on OVCAR-4 ovarian it was 30.9%; in the experiment on SK-OV-3 ovarian, 39.8%. For the same compound, the growth in the experiment with IGROV1 ovarian was 20.3%; with OVCAR-3 ovarian, -53.4% (active); in the experiment on HS 578T breast, 88.2%; in the experiment on NCI/ADR-RES ovarian, 60.1%; in the experiment with T-47D breast, 11.4%; in the experiment with BT-549 breast it was 28%. Moreover, the growth in the experiment with MDA-MB-435 melanoma is 13.4%; in the experiment with SW-620 colon it was 56.9%; in the experiment on MCF7 breast, 19.1%; with HCT-116 colon, -14.1% (active); in the experiment with HCC-2998 colon it was 53.9%.

`CSc1nc(Cl)cc(N2CC2)n1`: the growth in the experiment on MOLT-4 leukemia is 108%; with RPMI-8226 leukemia, 73.8%; in the experiment with OVCAR-8 ovarian it was 101%; in the experiment on OVCAR-5 ovarian, 111%; in the experiment on OVCAR-4 ovarian, 114%; in the experiment on SK-OV-3 ovarian, 115%. Besides, the growth in the experiment on IGROV1 ovarian is 123%; in the experiment with OVCAR-3 ovarian, 117%; in the experiment with HS 578T breast, 110%; in the experiment on NCI/ADR-RES ovarian, 119%; with T-47D breast, 108%; with BT-549 breast, 111%. The growth in the experiment on MDA-MB-435 melanoma was 116%; in the experiment with SW-620 colon, 105%; in the experiment on MCF7 breast, 105%; with HCT-116 colon, 105%; in the experiment on HCC-2998 colon, 138%; in the experiment on KM12 colon, 111%.
